Data on 36 compounds can be found in PubChem BioAssay (Tox21).

The structures appear in SMILES notation. “And” between values parts separate entries of the source, which are not always exact repeats. Equal entries are not always repeated. Inconclusive results are not listed. Where a call stands in place of a potency, no number is given. More than one record can exist for a structure, and the calls need not agree. The source made the active and inactive calls. Unless noted, calls follow the shape of the full dose curve.

The target of the first assay is Progesterone receptor (Homo sapiens) (UniProt P06401). The experiment in a line: qHTS assay to identify small molecule agonists of the progesterone receptor (PR) signaling pathway (AID 1346784). Also: nearly all actives have a fitted effect of over 30% in size. The note with it: PR-UAS-bla HEK293T, beta-lactamase FRET ratio, 16 h; series mostly up to 92.4 µM; activation: at the top concentration. The essentials: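 Reporter assay, GripTite PR-UAS-bla HEK 293T cells: 16 hr exposure to DMSO-dissolved compounds at 37C, 5% CO2, in steroid-depleted (2% charcoal-stripped FBS) medium; beta-lactamase measured by FRET fluorescence.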
Progesterone receptor (Homo sapiens), sequence (P06401 whole entry, looked up): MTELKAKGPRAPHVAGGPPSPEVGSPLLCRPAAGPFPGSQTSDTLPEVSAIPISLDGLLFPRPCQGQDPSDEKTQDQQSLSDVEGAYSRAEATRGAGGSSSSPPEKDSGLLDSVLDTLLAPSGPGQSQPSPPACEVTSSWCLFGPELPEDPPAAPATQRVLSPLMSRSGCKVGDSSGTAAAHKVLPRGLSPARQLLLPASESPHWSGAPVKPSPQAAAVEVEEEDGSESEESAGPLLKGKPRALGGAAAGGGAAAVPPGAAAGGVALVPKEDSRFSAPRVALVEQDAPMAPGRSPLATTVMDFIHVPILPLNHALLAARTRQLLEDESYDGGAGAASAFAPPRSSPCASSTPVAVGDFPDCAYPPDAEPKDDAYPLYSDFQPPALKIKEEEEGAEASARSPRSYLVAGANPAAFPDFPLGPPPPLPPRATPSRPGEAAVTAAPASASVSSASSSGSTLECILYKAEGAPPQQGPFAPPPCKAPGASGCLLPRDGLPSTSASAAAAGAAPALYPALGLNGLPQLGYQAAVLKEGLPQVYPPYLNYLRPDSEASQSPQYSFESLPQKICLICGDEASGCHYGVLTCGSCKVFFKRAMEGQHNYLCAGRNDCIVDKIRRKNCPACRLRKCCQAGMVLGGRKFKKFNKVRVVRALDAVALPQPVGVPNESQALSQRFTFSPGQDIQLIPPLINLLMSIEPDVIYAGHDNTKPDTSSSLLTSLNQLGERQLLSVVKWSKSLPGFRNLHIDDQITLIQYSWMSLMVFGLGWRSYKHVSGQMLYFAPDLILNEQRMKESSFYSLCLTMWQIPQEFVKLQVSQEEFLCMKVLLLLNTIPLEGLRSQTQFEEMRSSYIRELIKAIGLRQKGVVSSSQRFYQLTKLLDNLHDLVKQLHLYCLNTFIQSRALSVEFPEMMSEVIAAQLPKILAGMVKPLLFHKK
For the compound `N#Cc1nn(-c2c(Cl)cc(C(F)(F)F)cc2Cl)c(N)c1S(=O)C(F)(F)F` (stereo not given), the Potency entry is “inactive”.
In the case of `CC[n+]1c(-c2ccccc2)c2cc(N)ccc2c2ccc(N)cc21`, the “activation” value is 7.36% (inactive).
The same measure, in the same setting: the same measure for `C[N+](C)(C)CC(=O)[O-]`: 0.749% (inactive).
In the case of `CC(C)(O)C#N`, the Potency result is “inactive”.
On to `c1ccc(C2CO2)cc1` (stereo not given), for which the Potency result was “inactive”.
Still for that read-out and setting: under `O=C(O)CF` stands “inactive”; under `CC1(C)Cc2cccc(O)c2O1`, “inactive”.
Consider `Clc1cccc(C(Cl)(Cl)Cl)n1`, for which the Potency entry is “inactive”.
With `Clc1cccc(Cl)c1`, the Potency entry is “inactive”.
The same measure, in the same setting: under `COP(=S)(OC)SCn1nnc2ccccc2c1=O` stands “inactive”; under `Clc1ccc(C(Cl)(Cl)Cl)cc1`, “inactive”.
Turning to `O=S(=O)(O)C(F)(F)C(F)(F)C(F)(F)C(F)(F)C(F)(F)C(F)(F)C(F)(F)C(F)(F)F`, the Potency result is “inactive”.
For `CCOP(=O)(O)OCC` (tested in a mixture with another compound), the Potency entry was “inactive”.
Consider `Cl`, for which the Potency entry is “inactive”.
For `CC(C)(O)C(=O)Nc1ccc([N+](=O)[O-])c(C(F)(F)F)c1`, the Potency entry is “inactive”.
Turning to `CCOP(=S)(OCC)SCSC(C)(C)C`, the Potency result is “inactive”.
For the compound `CC1=C(C(=O)Nc2ccccc2)SCCO1`, the Potency entry is “inactive”.
In the case of `CNC(=S)S`, the Potency result is “inactive”.
Consider `C[N+](C)(C)C`, for which the Potency result is “inactive”.
As for `CCCCC(C#N)(Cn1cncn1)c1ccc(Cl)cc1` (stereo not given), the Potency result is “inactive”.

Another assay shares this target. The experiment in a line: qHTS assay to identify small molecule antagonists of the progesterone receptor (PR) signaling pathway (AID 1346795; active = well fitted inhibition curve with a large enough effect in the signal ratio in the repeat runs, not every such curve was filed as active; the % refers to the signal ratio; also: potency is read from the fitted curve at half-maximal effect). The note with it: PR-UAS-bla HEK293T, beta-lactamase FRET ratio, 16 h; series mostly up to 92.4 µM; activity change, negative = inhibition: at the top concentration. In a few lines:
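Stimulus R5020 at 1 nM final; cells HEK293T PR-UAS-bla; medium with 2% charcoal-stripped FBS; compound exposure 16 hr at 37C, 5% CO2; detection by FRET beta-lactamase substrate, 2 hr, room temperature.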
Background: In qHTS, concentration-response curves come from the screen itself.
In the case of `ClCC(Cl)CCl`, the Potency entry is “inactive”.
In the case of `CC[n+]1c(-c2ccccc2)c2cc(N)ccc2c2ccc(N)cc21`, the Potency is 38.4 µM (active).
For the compound `O=[N+]([O-])c1ccc(Cl)c([N+](=O)[O-])c1`, the Potency is 24.3 µM (active).
Still for that read-out and setting: under `CCCCSP(=O)(SCCCC)SCCCC` stands 23.8 µM (active) and 24.3 µM (active).
In the case of `C[N+](C)(C)CC(=O)[O-]`, the Potency entry was “inactive”.
For the compound `CCCCOCCOC(C)=O`, the Potency entry is “inactive”.
Consider `CC(C)(O)C#N`, for which the Potency result is “inactive”.
As for `c1ccc(C2CO2)cc1` (stereo not given), the Potency result was “inactive”.
For `O=C(O)CF`, the Potency entry is “inactive”.
Consider `CC1(C)Cc2cccc(O)c2O1`, for which the Potency entry was “inactive”.
Take `NC(=O)CN1CCCC1=O`: the Potency result was “inactive”.
`Clc1cccc(C(Cl)(Cl)Cl)n1`: the Potency result is “inactive”.
Consider `Clc1cccc(Cl)c1`, for which the “activity change, negative = inhibition” value is 6.28% (inactive).
In the case of `Clc1ccc(C(Cl)(Cl)Cl)cc1`, the Potency result was “inactive”.
As to `CC1CC(=O)O1` (stereo not given), the Potency result was “inactive”.
`COc1ccc(O)c(C(C)(C)C)c1`: the “activity change, negative = inhibition” value is -30.2% (inactive).
On to `Nc1ccc2ccccc2c1`, for which the “activity change, negative = inhibition” value was -25.3% (inactive).
For the compound `COP(=O)(NC(C)=O)SC` (stereo not given), the Potency entry was “inactive”.
The same measure, in the same setting: under `CCOP(=O)(O)OCC` (tested in a mixture with another compound) stands “inactive and 60.6 µM (active)”.
On the same count and under the same terms, the same measure for `CCC[CH2][Sn]([Cl])([Cl])[CH2]CCC`: 0.196 µM (active).
With `Cl`, the Potency entry is “inactive”.
For the compound `C[C@]12CCC(=O)C=C1CC[C@@H]1[C@@H]2CC[C@@]2(C)[C@H]1CC[C@]2(C)O`, the “activity change, negative = inhibition” value was -15.2% [at 42.5 µM] (inactive).
With `NN=C(N)N`, the Potency entry was “inactive”.
On to `O=P(OCCCl)(OCCCl)OCCCl`, for which the Potency result is “inactive”.
Same read-out and setting: the same measure for `O=NN1CCOCC1`: “inactive”; for `CNC(=S)S`: “inactive”.
With `CC(C)Nc1ccc(Nc2ccccc2)cc1`, the Potency is 30.5 µM (active) and 27.3 µM (active).
On to `C[N+](C)(C)C`, for which the Potency entry is “inactive”.
For the compound `CCCCOCC1CO1` (stereo not given), the Potency entry was “inactive”.
Take `CCCCC(C#N)(Cn1cncn1)c1ccc(Cl)cc1` (stereo not given): the Potency is 30.5 µM (active).
